Compound activity from PubChem BioAssay.
Hits are enriched below; roughly 2.3% of the tested compounds scored in any of these assays.
Mm-Cpn inhibitor – blocks the Methanococcus maripaludis chaperonin Mm-Cpn; purified Mm-Cpn ATPase, ADP Transcreener TR-FRET; Potency, µM (top dose mostly 76.9 µM), for inactives: at the highest dose activity, negative = inhibition, most hits filed as inhibitors; 330,000 compounds, 0.031% hits; also: potency is read from the fitted curve at half-maximal effect; % is scaled to controls: 0 for no effect and ±100 for the full control effect; nearly all actives have a fitted effect of over 80% in size
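Quantitative HTS used 25 nM Mm-CPN and 10 uM ATP in magnesium/KCl Tris buffer, pH 7.4, with 1 mM DTT. Hydrolysis ran 30 min at 37°C; ADP was read by HTRF.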
FUS suppressor – suppressors of FUS proteinopathy in yeast; S. cerevisiae FUS-expressing, growth rescue, OD600, 24 h; Potency, µM (top dose mostly 76.6 µM), hits mostly activators; 390,000 compounds, 0.24% hits; AID 1347120;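 also: potency is read from the fitted curve at half-maximal effect; plate controls were DMSO vehicle for no effect and reference control for full effect; nearly all actives have a fitted effect of over 55% in size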
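Yeast expressing FUS under galactose induction, OD 0.005 in 2% galactose medium; compounds in a dilution series, 24 h at 30C. Growth rescue by absorbance at 600 nm; CP55940 positive control, DMSO negative.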
TDP-43 yeast inh – TDP-43 toxicity inhibition in yeast; 410,000 compounds, 1.8% hits; Potency, µM (series often up to 46.1 µM), inactives show at the highest dose growth rescue (activation), hits mostly activators; TDP-43 expressing yeast growth rescue, BacTiter-Glo, 24 h; also: potency is read from the fitted curve at half-maximal effect; % of control where 0% means no effect; nearly all actives have a fitted effect of over 50% in size
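Galactose-induced TDP-43 yeast, OD600=0.02, compound pinned; 24 hr, 30 deg C; BacTiter-Glo luminescence for growth. Inhibitors of TDP-43 toxicity read as activators.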
Abeta rescue – restores growth of yeast expressing A-beta42 peptide; AID 1347071; 410,000 compounds, 0.063% hits; yeast expressing A-beta42, growth rescue, OD600, 48 h; response scale: 0% DMSO, 100% iron-clioquinol control; Potency, µM (series often up to 46.1 µM), most hits filed as activators; also: potency is read from the fitted curve at half-maximal effect; nearly all actives have a fitted effect of over 55% in size
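Growth rescue measured by 600 nm absorbance after 48 h yeast culture at 30 C with compound. Values normalized between DMSO and an equimolar ferric chloride plus clioquinol control.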
CCT modulator – cytosolic chaperonin activity modulation; purified chaperonin ATPase assay, HTRF ADP detection, 30 min; activity change, % (concentration not given with the values), hits read low; 360,000 compounds, 0.3% hits; AID 651819; in the data active = activity change below about -30%; also: % is scaled to controls: 0 for no effect and ±100 for the full control effect
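Enzyme 40 or 20 nM (batch-dependent) in Tris pH 7.4/KCl/MgCl2/DTT; cpd 76 uM single point; ATP 10 uM; 30 min 37 °C; Transcreener ADP HTRF detection, 30 min RT; ratio 665/615.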
aSyn rescue – alpha-synuclein toxicity inhibition in yeast; Yeast expressing alpha-synuclein, growth rescue, BacTiter-Glo, 24 h; Potency, µM (titrated, usually from 46.1 µM), for the others: top-dose growth rescue (activation), actives largely listed as activators; 370,000 compounds, 0.14% hits; also: potency is read from the fitted curve at half-maximal effect; % of control where 0% means no effect; nearly all actives have a fitted effect of over 65% in size
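Rescue of yeast growth: cells expressing toxic alpha-synuclein, induced in galactose at OD600 0.02, incubated with compound 24 h at 30 C. ATP luminescence quantified growth; inhibitors of toxicity appear as activators.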
Active calls of the source: *; i = inactive; ? = inconclusive; / = no result given; [ ] = another dose, or the depositor's remark. Unless noted, calls follow the shape of the dose curve; as a rule, active = well fitted curve in the direction sought with a large enough effect; inconclusive = small, poorly fitted or top-dose-only effect, or another doubt; inactive = no such curve, though single readings can be large; an effect the other way counts as inactive or inconclusive.

SMILES	Mm-Cpn inhibitor	FUS suppressor	TDP-43 yeast inh	Abeta rescue	CCT modulator	aSyn rescue
O=C(NCc1c(O)ccc2ccccc12)c1ccccc1	0%	i	20µM*	?	0	7%
COc1ccccc1CC(=O)NC1CCCCCC1	2%	i	11%	i	-1	-2%
CCOC(=O)[C@H]1[C@H]2COc3cc(OC)ccc3[C@@H]2N2C(=O)CN(CCc3c[nH]c4ccccc34)C(=O)[C@@]12C	-6%	?	5%	i	0	0%
CCOC(=O)c1cccc2c1-c1ccccc1/C2=N/O	-1%	i	14µM*	i	2	-13%
Brc1ccsc1/C=N/Nc1ccccc1	/	i	10µM*	i	-1	-2%
O=C1C(Cc2ccccc2)Nc2ncnc(N3CCc4ccccc4C3)c2N1Cc1ccccc1 (configuration not stated)	-3%	?	5%	i	-10	9%
Cc1ccc(CN2CCCCC(NC(=O)Cc3cccs3)C2=O)cc1 (configuration not stated)	/	i	/	/	/	/
COc1ccc([C@@H]2CC=C(C(=O)O)[C@H](c3ccc(F)cc3)N2S(=O)(=O)c2ccc(Cl)cc2)cc1	0%	?	14µM*	i	-1	-23%
CC1CCCN(S(=O)(=O)c2ccc(NC(=O)CN3C(=O)NC(C)(c4ccccc4)C3=O)cc2)C1 (configuration not stated)	3%	28µM*	20%	i	-7	-3%
O=c1c(S(=O)(=O)c2ccccc2)cn(Cc2ccc(F)cc2)c2cc(N3CCCC3)c(F)cc12	/	i	11%	i	/	/
CCCC1CCC2(CC1)CCC2OC(=S)Nc1ccccc1OC (configuration not stated)	/	i	/	/	/	/
CSc1ccc(CCNC(=O)c2sc3ncccc3c2-n2cccc2)cc1	/	i	?	i	/	/
CCCn1c(NC(=O)c2cccc(C)c2C)nc2ccccc21	-1%	i	20µM*	i	1	?
COCCCNC(=O)CSc1nnc(-c2ccncc2)n1-c1ccc(OC)cc1	/	i	/	/	/	/
COc1ccc(/C=C2\C=Cc3ccccc32)cc1OC	/	/	/	/	/	-20%
CN(C)Cc1c(C(=O)N/N=C/c2ccc(OCc3c(F)cccc3Cl)cc2)nnn1-c1nonc1N	3%	i	11µM*	i	-1	-1%
O=C(COc1ccc2c(c1)CCC2)Nc1ccccn1	0%	i	-25%	i	-1	-20%
CC(C)(C)c1cc2nc(NCc3cccc(Cl)c3)ccn2n1	/	i	25µM*	?	-1	?
CN(C)c1cccc(NC(=O)c2cccc3c(-c4ccc(F)c(F)c4)coc23)c1	/	i	14µM*	i	-1	4%
CC(=O)c1ccc(-c2c(CCO)sc3ccccc23)cc1	/	i	13µM*	i	1	14%
O=C(NCc1ccccc1C(F)(F)F)C1CC(c2ccccc2[N+](=O)[O-])=NO1 (configuration not stated)	1%	i	13µM*	i	-2	4%
O=C(NCC(c1ccccc1)c1ccccc1)[C@H](Cc1ccccc1)NC1(C(=O)NC2CCCCC2)CCCC1	/	i	/	/	/	/
CCC(NC(=O)Cn1c(-c2ccccc2)cc(C(C)=O)c1C)c1ccccc1 (configuration not stated)	/	i	/	/	/	/
O=[N+]([O-])c1ccccc1OCc1nc(-c2cccs2)no1	-16%	i	13µM*	i	2	3%
CC(C)CN1C(=O)[C@]2(CC(=O)N(C)C2c2ccccc2)c2cc(-n3cc(CO)nn3)ccc21 (some centres not stated)	/	i	/	/	/	/
SMILES	Mm-Cpn inhibitor	FUS suppressor	TDP-43 yeast inh	Abeta rescue	CCT modulator	aSyn rescue
CCC(C(=O)Nc1ccccc1N1CCCC1)c1cccc(Cl)c1 (configuration not stated)	/	i	/	/	/	/
COc1ccc2c(CC(=O)Nc3nc(C)cs3)coc2c1	0%	i	13µM*	i	0	-17%
CCOC(=O)c1ccc(NC(=S)N(CCN(C)C)C(C)c2ccncc2)cc1 (configuration not stated)	2%	i	23%	i	1	28µM*
N#Cc1c(-c2ccc(Cl)cc2)nc2n(c1=O)CCCS2	-13%	i	11µM*	i	0	2%
O=C(C[n+]1cccc(Br)c1)c1ccc(-c2ccccc2)cc1	-8%	i	1.6µM*	i	2	-5%
C#CCN1CC(N(C)CCOC(=O)c2ccc(F)cc2)CS1(=O)=O (configuration not stated)	/	i	/	/	/	/
Cc1cc(=O)[nH]c(N/N=C/c2cc(C)n(-c3ccccc3)c2C)n1	-3%	32µM*	-18%	i	-14	1%
O=C(CSc1nnc(-c2cccnc2)n1-c1ccc(Cl)cc1)c1ccc2ccccc2c1	/	i	/	/	/	/
O=C(CCS(=O)(=O)c1nc(-c2ccc3c(c2)OCO3)cc(C(F)(F)F)n1)Nc1ccc(Br)cc1	/	i	?	i	/	/
Cc1cc(N2CCC(C)CC2)nc2ccccc12	/	i	/	/	/	/
CCOC(=O)Nc1ccc(Oc2ccccc2)cc1	-2%	i	11µM*	i	1	-1%
CN(C(=O)COc1ccc(Cl)cc1Br)C1CCCCC1	2%	i	18µM*	i	1	0%
Cc1cc(O)c(-c2ccnc3cc(-c4ccccc4)nn23)cc1Cl	/	i	2%	i	/	/
Cc1cccc(NC(=O)c2cnn(-c3ccccc3)c2C)c1C	0%	i	0%	i	2	-8%
CCOC(=O)c1cc2c(C)n(-c3ccc(OCC)cc3)c(C)c2ccc1=O	-3%	/	10%	i	-1	-14%
Cc1ccc(C)n1-c1sccc1C(=O)O	-3%	13µM*	-12%	i	-1	3%
CC(=O)Nc1sc(NC(=O)c2ccco2)nc1-c1cccs1	-1%	i	-1%	i	2	7%
CCOC(=O)CNC(=O)CSc1nnc(-c2cccs2)o1	/	i	/	/	/	/
